Assay outcomes deposited in PubChem BioAssay by National Center for Advancing Translational Sciences (NCATS).
Lassa entry inh: Lassa virus entry inhibition; Lassa virus pseudotype entry inhibition, cell reporter; Potency, µM (series often up to 37.9 µM), inactives show top-dose activity change, negative = inhibition, usual class: inhibitors; 300,000 tested, 1.2% active; AID 540256; calls by dose curve; tested in HEK293 cells; note: potency is the fitted concentration of half-maximal effect; nearly all actives have a fitted effect of over 50% in size
HCV inh: blocks hepatitis C virus; Potency, µM (titrated, usually from 41.8 µM), inactives show at the highest dose activity change, negative = inhibition, actives largely listed as inhibitors; 340,000 tested, 3.4% active; Huh7.5.1 HCVcc-Cre infection, luciferase reporter, 44 h; active = well fitted inhibition curve with a large enough effect; inconclusive = small, poorly fitted or top-dose-only effect, or another doubt; inactive = no such curve, though single readings can be large or run the other way; note: potency is the fitted concentration of half-maximal effect
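A cell-based infection assay in which seeded cells (1,000 per well) receive test compound after 4 h, are inoculated with HCVcc-Cre at approximately 0.5 moi, and are incubated 44 h before luminescence detection.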
FMDV antiviral: foot and mouth disease virus antiviral activity. 410,000 tested, 1.2% active. FMDV antiviral cell-based qHTS. Potency, µM (highest dose often 57.9 µM), for the others: at the top dose activity change, negative = inhibition, hits mostly inhibitors; calls by dose curve; tested in HEK293T cells; note: read-out not given here; potency is the fitted concentration of half-maximal effect; nearly all actives have a fitted effect of over 45% in size
Marburg entry inh: blocks Marburg virus binding to or entry into cells | 300,000 tested, 1.8% active | AID 540276 | Marburg virus pseudotyped entry inhibition, cell reporter | Potency, µM (doses to about 37.8 µM), without a hit: at the highest dose activity change, negative = inhibition, actives largely listed as inhibitors; calls by dose curve; tested in HEK293 cells; note: potency is the fitted concentration of half-maximal effect
HCMV inh: inhibitors of human cytomegalovirus; 410,000 tested, 4.5% active; activity change, negative = inhibition, % at 57.5 µM; HFF cells, HCMV-luciferase reporter, 72 h; stronger effect = lower value; in the data active = activity change below about -60%; inconclusive = no clear call, values can overlap the other calls; inactive = above about -39%
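After 16 h attachment at 37C, HFF cells received test compound and HCMV-luciferase (1 PFU/cell); reporter luminescence read 72 h later, data normalized against buffer-only and known inhibitor Salinomycin.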
Starred values were filed as active, the others as inactive; u = inconclusive; x = no result shown; [ ] = remark or other dose. Compounds with a hit are over-represented: about 7.9% of the library has one in this group of screens. % is set by controls: 0 for no effect and ±100 for the full control effect.

SMILES | Lassa entry inh | HCV inh | FMDV antiviral | Marburg entry inh | HCMV inh
COc1ccc(-c2noc(CCCC(=O)Nc3cccc(Cl)c3C)n2)cc1 | u | x | u | u | -76.7*
COc1ccc(O)c(/C=N/NC(=O)c2cccc(N3CCCC3=O)c2)c1 | u | u | 23.4% | u | 53.7
C[C@H](CO)N1C[C@H](C)[C@H](CN(C)S(=O)(=O)c2cccc(F)c2)OCc2ccccc2-c2c(n(C)c3ccccc23)C1=O | x | x | -13.5% | x | u
CCOC(=O)/C(=N/Nc1ccccc1)N1CCCc2ccccc21 | -0.5% | 0.2% | u | u | -63.1*
CCOC(=O)c1c(NC(=O)C2c3ccccc3Oc3ccccc32)sc(C(C)=O)c1C | u | 0.794µM* | x | u | -81.9*
CC(NC(=O)CCCc1ccccc1)c1ccncc1 (stereo not given) | u | 18.7% | -7.7% | 4.2% | -38.8
c1csc(CNc2ncnc3ccc(-c4ccoc4)cc23)c1 | x | x | -29.3% | x | -91.7*
CCOc1ccc(Nc2cc(C)nc3c(C)cccc23)cc1 | -29.5% | u | -22.4% | 0.891µM* | -76.3*
CCN(CC)CCn1c(=N)n(CC(O)COc2ccccc2C)c2ccccc21 (stereo not given) | u | x | 0.0% | 3.16µM* | -99.3*
COc1ccc2c(C)c(CC(=O)N3C[C@H]4C[C@@H](C3)c3cccc(=O)n3C4)c(=O)oc2c1OC | x | -23.9% | -19.5% | x | 20.4
CC(=O)OC(/C(O)=C(\C#N)c1nc2ccccc2[nH]1)c1ccccc1 (stereo not given) | -8.3% | -18.1% | x | -21.3% | -95.6*
COc1ccc(NC(=O)c2cc3c(-c4ccc(OC)c(OC)c4)nn(C)c3s2)cc1OC | 13µM* | u | -24.6% | 13µM* | -96.6*
Cc1occc1C(=O)Nc1cccc(-c2nc(CNC(=O)c3cccc(C#CC(C)(C)O)c3)c(C)o2)c1 | x | x | 20µM* | x | x
CCOc1ccc(C(=O)Cn2c(=O)n3nc(CCn4nc(C)cc4C)nc3c3cc(OC)c(OC)cc32)cc1 | 12.6%[46.1 µM] | x | -7.0% | x | 7.1
Cc1ccc(/C=N/NC(=O)c2cc(-c3ccncc3)nc3ccccc23)o1 | -8.2%[46.1 µM] | -11.7% | -16.5% | u | -64.5*
Cc1oc(-c2ccccc2F)nc1CS(=O)(=O)CC(=O)N1CCN(c2ccccc2)CC1 | 6.4%[46.1 µM] | -10.9% | 25.1µM* | -5.8%[46.1 µM] | -18.5
C=CCOc1ccccc1CN1CCC(Oc2ccc(C(=O)N3CCCCC3)cc2)CC1 | -17.5% | x | -7.1% | 3.16µM* | -12.4
COC(=O)c1ccc(NC(=O)NC(C)c2c(-n3cccc3)sc(C)c2C)cc1 (stereo not given) | x | x | 13.0% | -15.7%[46.1 µM] | -37.6
Cc1nn(C)c(Oc2ccccc2)c1CCNC(=O)CC(C)C | -9.1% | -11.4% | -12.9% | -18.1%[46.1 µM] | -2.3
CC(=O)c1ccc(N/N=C(/C(N)=O)C2=NC(C)(C)Cc3ccccc32)cc1 | 2.91µM* | u | 0.0% | 3.26µM* | u
CCOc1ccc(-c2cc3cc(OC)c(OC)cc3c(C)n2)cc1 | -22.2% | u | -7.1% | 1.0%[46.1 µM] | 5.7
CCOC(=O)C1=C(COC(=O)CNS(=O)(=O)c2ccc(C)c(C)c2)NC(=O)NC1C (stereo not given) | x | x | 4.6% | x | -33.5
O=C(NCC1CCCO1)c1ccc2c(=O)n(CC3CCCO3)c(=S)[nH]c2c1 (stereo not given) | 0.5% | -22.5% | 5.8% | 29.9% | 10.3
Cc1ccc(NC(=O)C2=C(c3ccccc3)S(=O)(=O)CCS2(=O)=O)cc1 | u | 11.2µM* | 25.1µM* | u | -98.8*
CC(C)(C)c1ccc(NC(=O)N2CCCN(c3ccc([N+](=O)[O-])cn3)CC2)cc1 | u | -76.1% | 31.6µM* | -20.7%[46.1 µM] | -73.0*
SMILES | Lassa entry inh | HCV inh | FMDV antiviral | Marburg entry inh | HCMV inh
CCCCCC(CC(=O)NO)C(=O)NC(C(=O)N1CCCC1CO)C(C)C (stereo not given) | x | u | -18.5% | x | -69.1*
COC(=O)C(Nc1cc(OC)ccc1OC)(c1ccccc1)C(Nc1cc(OC)ccc1OC)c1ccc(C(F)(F)F)cc1 (stereo not given) | x | x | x | x | -32.1
COc1ccc(-c2c3c(=O)n(C)c(=O)n(C)c3cn2C2CCCCC2)cc1 | u | 25.1µM* | x | u | u
Cc1noc(C)c1C(=O)OCC(=O)c1cc(C)n(Cc2ccccc2Cl)c1C | u | 11.2µM* | -3.1% | u | -37.8
CCc1c(C)sc2c1CCN(Cc1ccccc1F)C2c1ccccc1 (stereo not given) | u | x | u | x | -105.1*
Cc1ccc(/C=C/C(=O)NC2=NCCS2)cc1 | 1.58µM* | -4.8% | -37.9% | 3.16µM* | 37.0
CCN1CCN(CCNC(=O)c2ccc(/C=C3/Sc4ccccc4N(Cc4cccc(Cl)c4)C3=O)cc2)CC1 | u | 11.2µM* | -27.0% | u | -103.3*
Cc1ncc([N+](=O)[O-])n1S(=O)(=O)c1cc(Cl)ccc1Cl | 13.5% | 12.9% | -17.1% | 28.1% | 10.3
N#CCCn1c(=O)c(-c2ccc(Cl)cc2)nc2cnc(N3CCOCC3)nc21 | x | x | 0.5% | x | x
Cc1csc(NC(=O)c2cccn2C)n1 | u | 0.6% | x | -30.7% | 78.2
COc1ccc2c(c1)sc1ncc(C(=O)NCc3cccc(C)c3)c(=O)n12 | x | x | -7.1% | 9.9%[46.1 µM] | -3.1
CCOC(=O)C1=C[C@@H](C(C)(C)C)N(S(=O)(=O)c2ccc(C)cc2)[C@H]1c1ccc(Cl)c(Cl)c1 | x | x | u | x | -87.7*
C[C@H]1CN([C@@H](C)CO)C(=O)CCCn2nncc2CO[C@H]1CN(C)S(=O)(=O)c1ccccc1 | x | x | -21.3% | x | -11.1
COc1ccc(C(=O)N/N=C\c2coc3ccc(C)cc3c2=O)cc1 | 14.1% | 8.9% | -12.2% | 3.0% | -27.5
Oc1ccc(C23CCCC2C2(CCCC2)c2ccc(O)cc2O3)c(O)c1 (stereo not given) | x | 10µM* | -23.7% | x | u
O=C1N/C(=N\N=C\c2cccnc2)SC1Cc1ccc(SC(F)F)cc1 (stereo not given) | u | u | 0.4% | u | -84.7*
Cc1cccn2c(Nc3ccccc3)c(-c3ccccn3)nc12 | -13.5%[46.1 µM] | -7.0% | -28.8% | u | -66.2*
Cc1sc(N2CCN(S(=O)(=O)c3ccc4c(c3)NC(=O)CO4)CC2)nc1-c1ccccc1 | u | 4.3% | -15.9% | u | 45.0
COC(=O)CSc1nc(N2CCOCC2)c2c(c1C#N)CC(C)(C)N(C)C2 | 0.8% | -23.8% | -6.2% | 8.1% | -22.5
CCN1CCN(C(=O)c2ccc(COc3ccc(Cl)cc3)o2)CC1 | -15.4% | u | u | -23.4% | -12.0
Cc1cccc(N2CCN(C(=O)c3ccc(NS(=O)(=O)c4ccc5[nH]c(=O)[nH]c5c4)cc3)CC2)c1C | -24.3% | -16.3% | 12.3% | -15.2% | -66.9*
O=C(N/N=C/c1cccc(O)c1)c1cc(-c2ccccc2)nc2ccccc12 | x | -7.5% | -3.7% | x | 10.3
Cc1cc(CN(C)C(=O)c2ccc(OC3CCN(CCc4ccccc4)CC3)cc2)on1 | 24.3%[46.1 µM] | -6.1% | 0.0% | 3.16µM* | 8.2
COc1ccc(CCNc2oc(COc3ccccc3F)nc2C#N)cc1OC | u | u | -0.4% | u | -3.4
COc1ccccc1OC(C)C(=O)Nc1nc(-c2ccc(S(=O)(=O)N3CCOCC3)cc2)cs1 (stereo not given) | u | u | -22.8% | u | -7.3
OC1(c2ccc(Cl)cc2)CCN(Cc2cn[nH]c2-c2ccccc2)CC1 | 1.7%[46.1 µM] | u | -10.8% | u | u
